# Measured values: the supplement of paper PMC10849652
# Targets with a hit are over-represented here; the source holds about 7,900 in all. About 0.6% of all pairs of compound and target were hits. A number with no mark means an inactive call.
# Tests used:
# Assay in all cases: log2 fold change, soluble protein after heating vs DMSO (PISA); higher = thermal stabilisation; K562 cells, 10 uM, 30 min; active = over 0.2 and 3.5 SD of the protein, either way, in both replicates (recomputed)
# [1] = compound: COC1=CC=C(C=C1)CN2C=CC3=C2C=C(C=C3)C(=O)NO
# Procedure, shortened: (§1)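 K562 cells (2×10^6 cells/mL) were treated with 10 μM compound for 30 min, and aliquots were heated for 3 min over 48°C-58°C. Pooled aliquots were extracted in PBS with 0.5% NP-40 at 4°C, and the supernatant after 21,000xg for 90 min was measured by TMTpro 16plex LC-MS/MS with channel sums equalised. Reported thermal stability, relative to control samples and from duplicates, is a log2 fold change.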
# filanesib = compound: CON(C)C(=O)N1N=C(c2cc(F)ccc2F)S[C@@]1(CCCN)c1ccccc1 [filanesib]
# Procedure, shortened: as §1
# zotarolimus = compound: CO[C@H]1C[C@@H]2CC[C@@H](C)[C@@](O)(O2)C(=O)C(=O)N2CCCC[C@H]2C(=O)O[C@H]([C@H](C)C[C@@H]2CC[C@H](n3cnnn3)[C@H](OC)C2)CC(=O)[C@H](C)/C=C(\C)[C@@H](O)[C@@H](OC)C(=O)[C@H](C)C[C@H](C)/C=C/C=C/C=C/1C [zotarolimus]
# Procedure, shortened: as §1
# idasanutlin = compound: COc1cc(C(=O)O)ccc1NC(=O)[C@@H]1N[C@@H](CC(C)(C)C)[C@](C#N)(c2ccc(Cl)cc2F)[C@H]1c1cccc(Cl)c1F [idasanutlin]
# Procedure, shortened: as §1
# alisertib = compound: COc1cc(Nc2ncc3c(n2)-c2ccc(Cl)cc2C(c2c(F)cccc2OC)=NC3)ccc1C(=O)O [alisertib]
# Procedure, shortened: as §1
# [2] = compound: COc1cc2nc(-c3cc(F)ccc3O)nc(N[C@@H]3CNC[C@H]3C(C)(C)O)c2cc1OC
# Procedure, shortened: as §1
# gefitinib = compound: COc1cc2ncnc(Nc3ccc(F)c(Cl)c3)c2cc1OCCCN1CCOCC1 [gefitinib]
# Procedure, shortened: as §1
# [3] = compound: COc1cccc2cc(-c3nc([C@H]4CC[C@H](C(=O)O)CC4)n4ncnc(N)c34)[nH]c12
# Procedure, shortened: as §1
# lapatinib = compound: CS(=O)(=O)CCNCc1ccc(-c2ccc3ncnc(Nc4ccc(OCc5cccc(F)c5)c(Cl)c4)c3c2)o1 [lapatinib]
# Procedure, shortened: as §1
# pictilisib = compound: CS(=O)(=O)N1CCN(Cc2cc3nc(-c4cccc5[nH]ncc45)nc(N4CCOCC4)c3s2)CC1 [pictilisib]
# Procedure, shortened: as §1
# UniProt P48509, sequence (P48509 whole entry, looked up): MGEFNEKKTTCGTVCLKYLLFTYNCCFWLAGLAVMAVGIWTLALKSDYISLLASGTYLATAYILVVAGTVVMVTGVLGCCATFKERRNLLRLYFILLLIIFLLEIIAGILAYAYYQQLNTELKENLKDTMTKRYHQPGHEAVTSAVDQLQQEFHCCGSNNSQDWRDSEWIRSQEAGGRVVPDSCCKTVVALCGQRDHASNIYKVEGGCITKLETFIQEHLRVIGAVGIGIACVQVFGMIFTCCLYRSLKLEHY
# UniProt Q9H444, sequence (Q9H444 whole entry, looked up): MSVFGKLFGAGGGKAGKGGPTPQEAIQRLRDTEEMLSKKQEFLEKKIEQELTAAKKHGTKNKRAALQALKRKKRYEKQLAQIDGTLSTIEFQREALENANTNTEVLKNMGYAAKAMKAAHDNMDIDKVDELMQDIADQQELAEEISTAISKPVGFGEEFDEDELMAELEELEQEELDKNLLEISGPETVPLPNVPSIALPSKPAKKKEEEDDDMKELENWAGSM
# UniProt Q8N1A6, sequence (Q8N1A6 whole entry, looked up): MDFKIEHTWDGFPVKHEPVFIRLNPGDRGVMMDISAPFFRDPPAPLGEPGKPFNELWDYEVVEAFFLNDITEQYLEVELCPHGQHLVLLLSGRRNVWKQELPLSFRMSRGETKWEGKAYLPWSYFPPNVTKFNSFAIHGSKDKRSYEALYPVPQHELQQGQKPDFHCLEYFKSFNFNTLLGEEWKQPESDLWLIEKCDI
# UniProt P30305, sequence (P30305 whole entry, looked up): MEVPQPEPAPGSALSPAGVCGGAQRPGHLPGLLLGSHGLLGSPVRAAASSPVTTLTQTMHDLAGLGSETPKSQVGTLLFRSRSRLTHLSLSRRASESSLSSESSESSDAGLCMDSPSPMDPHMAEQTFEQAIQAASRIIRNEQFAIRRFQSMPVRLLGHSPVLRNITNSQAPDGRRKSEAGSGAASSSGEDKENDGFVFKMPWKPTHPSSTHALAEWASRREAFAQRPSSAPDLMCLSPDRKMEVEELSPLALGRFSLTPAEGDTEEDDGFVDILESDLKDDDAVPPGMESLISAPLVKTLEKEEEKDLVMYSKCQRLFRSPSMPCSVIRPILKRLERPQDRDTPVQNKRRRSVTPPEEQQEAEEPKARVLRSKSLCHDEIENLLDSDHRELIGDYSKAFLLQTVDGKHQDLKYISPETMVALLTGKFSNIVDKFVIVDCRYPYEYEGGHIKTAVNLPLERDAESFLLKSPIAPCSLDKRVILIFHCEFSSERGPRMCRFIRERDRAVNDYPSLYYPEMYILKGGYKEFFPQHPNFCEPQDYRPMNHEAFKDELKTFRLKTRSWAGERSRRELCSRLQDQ
# UniProt Q96JM3, sequence (Q96JM3 whole entry, looked up): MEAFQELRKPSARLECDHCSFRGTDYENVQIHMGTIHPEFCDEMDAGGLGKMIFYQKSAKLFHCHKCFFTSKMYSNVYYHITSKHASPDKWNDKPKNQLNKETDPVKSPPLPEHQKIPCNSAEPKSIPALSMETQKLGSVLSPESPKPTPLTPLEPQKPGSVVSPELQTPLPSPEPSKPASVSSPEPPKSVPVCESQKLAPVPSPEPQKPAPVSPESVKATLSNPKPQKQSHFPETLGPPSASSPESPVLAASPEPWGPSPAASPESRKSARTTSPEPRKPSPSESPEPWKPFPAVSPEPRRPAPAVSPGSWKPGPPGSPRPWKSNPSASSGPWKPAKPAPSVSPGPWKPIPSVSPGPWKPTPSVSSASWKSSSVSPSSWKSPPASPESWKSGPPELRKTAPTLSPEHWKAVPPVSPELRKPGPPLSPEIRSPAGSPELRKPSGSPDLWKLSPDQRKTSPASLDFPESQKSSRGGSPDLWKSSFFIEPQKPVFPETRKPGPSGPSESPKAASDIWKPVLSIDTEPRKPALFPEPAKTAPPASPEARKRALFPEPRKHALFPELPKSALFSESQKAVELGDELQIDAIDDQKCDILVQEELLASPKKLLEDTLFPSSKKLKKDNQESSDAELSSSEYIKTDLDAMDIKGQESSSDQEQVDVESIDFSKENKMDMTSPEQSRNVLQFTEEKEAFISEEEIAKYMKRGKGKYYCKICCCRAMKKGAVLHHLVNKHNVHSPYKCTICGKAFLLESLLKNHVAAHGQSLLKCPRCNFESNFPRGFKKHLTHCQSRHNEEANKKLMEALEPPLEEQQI
# UniProt P42575, sequence (P42575 whole entry, looked up): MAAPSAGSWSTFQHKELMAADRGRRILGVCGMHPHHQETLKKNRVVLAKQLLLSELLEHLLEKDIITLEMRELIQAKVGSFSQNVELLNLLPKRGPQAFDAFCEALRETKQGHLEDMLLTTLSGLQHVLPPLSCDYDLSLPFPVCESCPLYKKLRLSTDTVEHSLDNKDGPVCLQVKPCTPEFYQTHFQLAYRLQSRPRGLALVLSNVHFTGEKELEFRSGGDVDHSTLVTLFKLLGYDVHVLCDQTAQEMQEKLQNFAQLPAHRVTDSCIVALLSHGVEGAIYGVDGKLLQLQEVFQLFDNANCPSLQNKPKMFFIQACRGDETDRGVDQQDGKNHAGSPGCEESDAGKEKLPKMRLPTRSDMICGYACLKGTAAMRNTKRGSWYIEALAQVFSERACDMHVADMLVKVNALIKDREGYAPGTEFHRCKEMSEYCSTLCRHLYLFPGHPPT
# UniProt O75390, sequence (O75390 whole entry, looked up): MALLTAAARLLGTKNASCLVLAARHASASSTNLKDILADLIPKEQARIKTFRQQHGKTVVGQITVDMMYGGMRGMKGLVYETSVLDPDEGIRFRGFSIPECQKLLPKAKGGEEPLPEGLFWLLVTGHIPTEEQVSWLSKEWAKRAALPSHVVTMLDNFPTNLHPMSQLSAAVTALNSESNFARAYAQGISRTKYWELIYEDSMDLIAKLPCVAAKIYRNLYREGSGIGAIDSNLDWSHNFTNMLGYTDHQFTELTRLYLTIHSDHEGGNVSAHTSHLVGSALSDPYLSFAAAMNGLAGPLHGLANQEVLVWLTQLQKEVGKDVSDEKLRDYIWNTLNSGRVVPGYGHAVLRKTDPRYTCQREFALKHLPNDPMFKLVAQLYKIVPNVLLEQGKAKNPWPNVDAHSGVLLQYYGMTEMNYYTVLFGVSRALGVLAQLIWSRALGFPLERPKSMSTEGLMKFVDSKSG
# UniProt Q5VT25, sequence (Q5VT25 whole entry, looked up): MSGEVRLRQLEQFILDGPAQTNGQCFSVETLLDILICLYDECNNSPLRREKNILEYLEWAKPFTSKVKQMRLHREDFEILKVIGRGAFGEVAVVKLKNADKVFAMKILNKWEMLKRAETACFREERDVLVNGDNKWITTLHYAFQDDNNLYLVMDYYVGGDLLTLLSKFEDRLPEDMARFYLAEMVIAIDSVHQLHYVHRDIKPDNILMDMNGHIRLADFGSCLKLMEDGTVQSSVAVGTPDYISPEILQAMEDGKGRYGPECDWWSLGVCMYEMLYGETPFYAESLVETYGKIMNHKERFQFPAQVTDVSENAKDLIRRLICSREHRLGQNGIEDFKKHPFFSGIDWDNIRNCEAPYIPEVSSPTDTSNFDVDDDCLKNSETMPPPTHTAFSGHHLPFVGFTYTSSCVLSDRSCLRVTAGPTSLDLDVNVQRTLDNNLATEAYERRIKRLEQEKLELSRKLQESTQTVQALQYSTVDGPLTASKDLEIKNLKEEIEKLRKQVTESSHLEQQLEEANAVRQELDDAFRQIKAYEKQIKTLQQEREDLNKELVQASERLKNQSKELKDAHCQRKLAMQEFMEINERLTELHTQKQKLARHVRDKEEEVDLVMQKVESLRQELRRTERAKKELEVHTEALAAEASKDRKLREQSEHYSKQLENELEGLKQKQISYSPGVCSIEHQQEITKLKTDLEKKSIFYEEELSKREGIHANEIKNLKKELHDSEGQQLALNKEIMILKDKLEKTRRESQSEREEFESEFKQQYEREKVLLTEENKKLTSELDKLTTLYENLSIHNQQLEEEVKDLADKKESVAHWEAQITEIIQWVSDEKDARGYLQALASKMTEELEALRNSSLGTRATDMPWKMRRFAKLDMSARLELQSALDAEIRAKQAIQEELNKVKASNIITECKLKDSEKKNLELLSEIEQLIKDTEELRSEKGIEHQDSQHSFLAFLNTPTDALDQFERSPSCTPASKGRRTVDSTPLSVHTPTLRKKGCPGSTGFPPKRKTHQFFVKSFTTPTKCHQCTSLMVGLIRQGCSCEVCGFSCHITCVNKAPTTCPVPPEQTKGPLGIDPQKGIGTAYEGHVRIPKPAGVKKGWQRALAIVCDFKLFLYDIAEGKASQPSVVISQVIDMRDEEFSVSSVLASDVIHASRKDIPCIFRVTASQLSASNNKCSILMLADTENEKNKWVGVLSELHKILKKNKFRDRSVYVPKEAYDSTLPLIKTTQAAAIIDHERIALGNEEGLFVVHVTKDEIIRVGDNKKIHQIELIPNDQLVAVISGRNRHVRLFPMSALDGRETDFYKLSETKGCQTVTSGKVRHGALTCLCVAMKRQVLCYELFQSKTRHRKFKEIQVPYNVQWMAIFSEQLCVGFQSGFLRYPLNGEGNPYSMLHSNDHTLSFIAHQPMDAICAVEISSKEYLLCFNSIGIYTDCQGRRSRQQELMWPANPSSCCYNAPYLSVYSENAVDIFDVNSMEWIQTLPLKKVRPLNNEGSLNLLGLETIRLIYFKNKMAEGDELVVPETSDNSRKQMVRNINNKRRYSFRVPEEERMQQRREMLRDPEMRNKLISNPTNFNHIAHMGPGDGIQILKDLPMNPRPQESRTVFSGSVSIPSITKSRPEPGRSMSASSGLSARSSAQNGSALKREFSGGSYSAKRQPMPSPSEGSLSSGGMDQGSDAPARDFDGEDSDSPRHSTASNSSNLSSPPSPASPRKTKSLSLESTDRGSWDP
# UniProt Q99627, sequence (Q99627 whole entry, looked up): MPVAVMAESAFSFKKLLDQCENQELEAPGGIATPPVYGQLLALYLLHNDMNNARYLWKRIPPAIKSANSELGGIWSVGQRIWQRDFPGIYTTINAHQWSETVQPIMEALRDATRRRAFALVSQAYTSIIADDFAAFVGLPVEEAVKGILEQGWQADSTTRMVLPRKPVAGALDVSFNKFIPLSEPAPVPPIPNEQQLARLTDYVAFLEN
Target,log2 fold change [1],log2 fold change (filanesib),log2 fold change (zotarolimus),log2 fold change (idasanutlin),log2 fold change (alisertib),log2 fold change [2],log2 fold change (gefitinib),log2 fold change [3],log2 fold change (lapatinib),log2 fold change (pictilisib)
CCNT1 (UniProt O60563),-0.05,0.13,0.044,0.109,-0.093,-0.371 (active),0.021,-0.158,0.098,-0.049
COPS8 (UniProt Q99627),0.006,0.023,0.045,-0.017,0.042,-0.078,-0.028,0.117,-0.01,-0.014
CHMP4B (UniProt Q9H444),-0.101,-0.106,-0.015,0.034,-0.036,0.044,-0.005,0.08,-0.09,-0.094
CD151 (UniProt P48509),-0.045,0.108,-0.048,-0.12,0.075,0.111,0.001,-0.024,0.012,0.116
CS (UniProt O75390),0.012,-0.172,0.011,-0.033,-0.013,-0.139,0.041,0.059,-0.027,0.099
CKS1B (UniProt P61024),-0.045,0.047,0.013,-0.011,-0.012,-0.048,-0.008,0.031,0.004,-0.007
C4orf33 (UniProt Q8N1A6),-0.055,0.072,-0.009,-0.054,-0.17,-0.026,0.029,0.061,0,0.049
CDC25B isoform 4 (UniProt P30305),-0.038,0.005,-0.056,0.052,-0.018,0.026,-0.013,0.068,-0.012,0.03
CETN3 (UniProt O15182),-0.211,-0.026,0.041,0.068,-0.058,0.161,-0.001,0.072,-0.175,0.061
CASP2 (UniProt P42575),0.122,-0.02,0.047,-0.067,-0.019,-0.245,-0.082,0.072,-0.323 (active),0.069
CHAMP1 (UniProt Q96JM3),-0.001,-0.008,0.07,0.005,0.006,0.025,0.029,0.022,-0.065,0.107
COX20 isoform 2 (UniProt Q5RI15),-0.029,-0.011,-0.029,-0.039,-0.025,0.06,-0.01,0.012,-0.014,-0.081
COMMD2 (UniProt Q86X83),-0.039,0.058,0.124,-0.058,-0.126,0.076,0.018,0.001,0.02,0.007
CDC42BPA isoform 6 (UniProt Q5VT25),-0.005,0.009,0.081,0.004,-0.04,-1.1 (active),-0.096,-0.027,0.106,0.118
